Sampled rows, rich in hits. Any-hit rate of the full collection: about 19%.
DT40 TDP1 CPT: growth inhibition of DT40 Tdp1-/-;hTDP1 cells with camptothecin (screen for TDP1 inhibitors); 12% of 420,000 active; chicken DT40 Tdp1-/-;hTDP1 cells + 20 nM CPT, ATP luminescence, 48 h; Potency, µM (highest dose often 46.2 µM), for inactives: at the top dose activity change, negative = growth inhibition, most hits filed as inhibitors; AID 686979; note: potency is the fitted concentration of half-maximal effect; % is set by controls: 0 for no effect and ±100 for the full control effect; nearly all actives have a fitted effect of over 55% in size
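Chicken DT40 Tdp1-/- cells complemented with human TDP1, 400 cells/well, exposed to compounds plus 20 nM camptothecin for at least 48 h at 37 C; viability read as ATP content by CellTiter-Glo luminescence.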
HepG2 viability: HepG2 cytotoxicity, counter-screen for TGF-b inhibitors | HepG2 CAGA-GFP viability, ATP luminescence, 18 h | Potency, µM (highest dose often 46.1 µM), without a hit: top-dose activity change, negative = cytotoxicity, hits mostly cytotoxic | 0.76% of 410,000 active | AID 588856; note: potency is the fitted concentration of half-maximal effect
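HepG2 CAGA-GFP cells (1000/well, DMEM with 1% FBS) received compound, then TGF-beta at 500 pg/mL final, and were incubated 18 hours at 37 degrees C. Viability was read by CellTiter-Glo luminescence. Media-only wells were set as complete cell-killing and DMSO as no toxicity.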
TGFb SMAD3 inh: TGF-b pathway inhibition | HepG2 CAGA-GFP TGF-b/SMAD3 reporter, GFP fluorescence, 18 h; TGF-beta stimulated, 500 pg/mL final | Potency, µM (top dose mostly 46.1 µM), for inactives: at the highest dose activity, negative = inhibition, most hits filed as inhibitors | 1.2% of 410,000 active | AID 588855; note: potency is the fitted concentration of half-maximal effect; % is set by controls: 0 for no effect and ±100 for the full control effect; nearly all actives have a fitted effect of over 65% in size
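Inhibition of TGF-beta-driven CAGA-GFP reporter expression in HEPG2 cells is measured by cellular GFP fluorescence after 18 h stimulation with 500 pg/mL recombinant TGF-beta in 1% FBS medium at 37 degrees C.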
S-ASM inh: human S-ASM enzyme inhibition | P17405 | placental ASM, HMU-PC fluorogenic substrate, 60 min | Potency, µM (series often up to 57.5 µM), for inactives: at the top dose activity change, negative = inhibition, most hits filed as inhibitors | 0.006% of 340,000 active; note: potency is the fitted concentration of half-maximal effect
Target sequence (P17405 47-631 limits assumed): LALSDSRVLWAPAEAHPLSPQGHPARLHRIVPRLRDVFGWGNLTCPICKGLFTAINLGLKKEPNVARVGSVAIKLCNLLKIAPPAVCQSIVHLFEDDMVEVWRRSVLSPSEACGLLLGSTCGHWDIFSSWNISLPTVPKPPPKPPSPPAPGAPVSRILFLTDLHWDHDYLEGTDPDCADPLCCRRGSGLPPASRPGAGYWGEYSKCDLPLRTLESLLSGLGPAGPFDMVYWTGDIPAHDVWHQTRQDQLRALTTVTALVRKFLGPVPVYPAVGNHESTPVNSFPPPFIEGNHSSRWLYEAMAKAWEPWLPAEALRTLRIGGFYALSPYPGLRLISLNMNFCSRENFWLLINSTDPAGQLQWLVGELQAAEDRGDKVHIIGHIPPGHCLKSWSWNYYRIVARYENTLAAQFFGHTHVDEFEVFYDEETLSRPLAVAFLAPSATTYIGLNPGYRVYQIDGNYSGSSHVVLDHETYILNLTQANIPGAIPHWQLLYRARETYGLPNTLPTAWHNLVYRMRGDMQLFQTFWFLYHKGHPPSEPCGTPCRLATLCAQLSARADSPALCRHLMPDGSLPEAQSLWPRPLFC
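Human placenta-derived ASM preincubated with compound 10 min at room temperature, then reacted with 9 uM (final) fluorogenic HMU-PC substrate for 60 min at 37 C. Stop solution raises pH to 10; fluorescence read at Ex 386/Em 447 nm.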
DT40 TDP1 no CPT: qHTS for Inhibitors of human tyrosyl-DNA phosphodiesterase 1 (TDP1): qHTS in cells in absence of CPT; DT40 Tdp1-/- hTDP1 cells, no CPT, ATP luminescence, 48 h; Potency, µM (highest dose often 46.2 µM), inactives show at the highest dose activity change, negative = growth inhibition, actives largely listed as inhibitors; AID 686978, 2013; 15% of 420,000 active; note: potency is the fitted concentration of half-maximal effect; % is set by controls: 0 for no effect and ±100 for the full control effect; nearly all actives have a fitted effect of over 55% in size
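Compound effects on proliferation are scored in DT40 Tdp1-/-;hTDP1 cells in the absence of CPT. ATP levels (CellTiter-Glo luminescence) are recorded after a ≥48 hr, 37 °C incubation.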
IL-1B inflam inh: inhibitors of inflammasome signaling (IL-1 beta secretion); AID 743279; 4.7% of 360,000 active; activity change, % at 57.5 µM; THP-1 LPS/ATP IL-1B secretion, AlphaLISA, 16 h; hits give low values; in the data active = activity change below about -50%; inconclusive = mostly about -30% to -49%; note: % is set by controls: 0 for no effect and ±100 for the full control effect
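THP-1 cells pretreated 1 hr with compounds (up to 57.5 uM final), then stimulated with LPS (250 ng/mL final) plus ATP (1.25 mM final); secreted IL-1B measured by AlphaLISA after 16 hr, decreased signal indicating inhibition.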
An asterisk follows results filed as active; ? = inconclusive; / = no result shown; ! = a repeat was not active; [ ] = remark or other dose. Unless noted, calls come from the whole dose curve; as a rule, active = well fitted curve in the direction sought with a large enough effect; inconclusive = small, poorly fitted or top-dose-only effect, or another doubt; inactive = no such curve, though single readings can be large; an effect the other way counts as inactive or inconclusive.

SMILES	DT40 TDP1 CPT	HepG2 viability	TGFb SMAD3 inh	S-ASM inh	DT40 TDP1 no CPT	IL-1B inflam inh
Cc1nc2c(OCc3ccc(F)cc3)cccn2c1N(C)C(=O)CCC1CCCC1	?	-11%	-3%	/	23µM*	-25
COc1ccc(/C=N/NC(=O)c2ccccc2OCc2ccccc2)c(OC)c1	?	-26%	?	-1%	18µM*	-10
NC(=O)CN1CCN(c2ccccc2F)CC1	7%	-34%	4%	1%	-13%	-11
Cc1ccc(Nc2c(-c3ccccn3)nc3ccc(Br)cn23)cc1	9.2µM*	9%	-34%	/	21µM*	/
O=C(CCn1c(=O)c2cccn2c2ccccc21)Nc1ccc(F)cc1	?	0%	-2%	-4%	12µM*!	46
CO/N=C(\C(=O)N[C@@H]1C(=O)N2C(C(=O)O)=C(CSc3nc(=O)c(O)nn3C)CS[C@H]12)c1csc(N)n1	0%	/	/	/	-27%	/
Cc1cccc(NC(=O)COc2coc(CN3CCN(c4ccccc4)CC3)cc2=O)c1	21µM*	-8%	-21%	0%	18µM*	12
CC1(c2nnc(-c3ccccc3)o2)CC(c2ccncc2)=NO1 (stereo not given)	-12%	-1%	?	2%	-22%	-1
COc1cc(-c2noc(CCCC(=O)NCc3ccccc3)n2)cc(OC)c1OC	-29%	-8%	-4%	4%	?	12
COc1cccc(OCC(O)CNC(C)c2ccccc2)c1 (stereo not given)	?	-22%	-19%	-1%	?	-25
CCOc1cc(/C=N/NC(=O)c2cc(-c3cccc(OC)c3)nc3ccccc23)ccc1O	8.2µM*	-1%	?	-28%	1.3µM*	-9
O=C(NCc1ccco1)c1ccc2c(c1)N(Cc1ccccc1F)C(=O)c1ccccc1S2=O (stereo not given)	-19%	-7%	2%	/	?	/
Cc1ccc(S(=O)(=O)c2nnn3c2nc(NC(C)C)c2cc(Cl)ccc23)cc1C	14%	1%	11%	/	2%	/
CCCCCNC(=O)C1CCC(Cn2c(=O)c3sccc3n(CC)c2=O)CC1 (stereo not given)	?	-25%	-1%	/	?	/
COC(=O)[C@H]1C[C@H]2[C@@H]3CC[C@H]4C[C@@H](OC)CC[C@]4(C)[C@H]3CC[C@]2(C)[C@@]2(CCCO2)O1	?	-9%	6%	-5%	16µM*	-4
CC1(C)C(=O)C2(CCCCC2)C(=O)OC1c1cccn1-c1ccc([N+](=O)[O-])cc1 (stereo not given)	?	7%	-14%	3%	?	4
COc1ccc2oc(C(=O)OCC(=O)NCc3ccco3)c(C)c2c1	-3%	-3%	-10%	-3%	-27%	20
Cc1ccc(S(=O)(=O)N/N=C/c2cccc3c2OCCO3)cc1	?	-15%	0%	5%	-37%	23
O=C(CSC1=NCCS1)NCc1ccco1	13µM*	0%	9%	1%	12µM*	27
Cc1ccc(NC(=S)N(CCCN2CCC(C)CC2)Cc2ccco2)cc1C	?	-3%	3%	5%	?	-78*
Cc1ccnc(N2CCN(C(=O)CSc3nc4ccccc4nc3N3CCC(C)CC3)CC2)c1	?	-34%	?	-2%	?	11
COc1ccc(F)cc1-c1cc(C(=O)Nc2ccc(C)c(NS(C)(=O)=O)c2)[nH]n1	18µM*	-28%	37%	/	16µM*	-54*
O=C(/C=C/c1cccnc1)c1ccc(F)c(F)c1	?	-6%	-9%	-2%	16µM*	-75*
COc1ccc(C2CC(c3cccs3)=NN2C(=O)CCC(=O)O)cc1 (stereo not given)	-8%	7%	12%	2%	-12%	5
COc1cc(C2C(C(=O)Nc3ccccc3C)=C(C)Nc3ncnn32)ccc1OCC(N)=O (stereo not given)	-7%	1%	-1%	/	-1%	/
SMILES	DT40 TDP1 CPT	HepG2 viability	TGFb SMAD3 inh	S-ASM inh	DT40 TDP1 no CPT	IL-1B inflam inh
COc1ccc(NC(=O)c2cccs2)cc1C(=O)N1CCN(c2ccccc2)CC1	?	-2%	-28%	-3%	?	-6
C=CCOc1cccc(/C=N/NC(=O)CN(c2cc(Cl)ccc2OC)S(=O)(=O)c2ccc(C)c([N+](=O)[O-])c2)c1	?	3%	18%	-1%	16µM*	-7
CCN(CC(=O)NCc1cccs1)C(=O)c1cccc(S(=O)(=O)N(C)C)c1	-7%	-17%	?	4%	-14%	11
CN1CCCC(CNC(=O)c2cnn(-c3ncc4c(n3)-c3ccccc3CC4)c2C2CC2)C1 (stereo not given)	-12%[9.04 µM]	/	/	/	-10%	/
Cc1cccc(N2CCN(S(=O)(=O)c3ccc4oc(=O)c5ncn(C)c5c4c3)CC2)c1C	?	-8%	1%	/	16µM*	/
C(=C\c1ccccc1)/CSc1nnc(-c2ccccc2)n1Cc1ccco1	5.2µM*	-2%	?	-4%	4.6µM*	43
COc1cccc(N2CCN(C(=O)C3CCN(S(=O)(=O)c4cn(C)cn4)CC3)CC2)c1	-2%	0%	14%	/	-9%	/
CC(C)CCn1nc(C(=O)Nc2nc3c(s2)CCCC3)c2ccccc2c1=O	26µM*	-2%	1%	-2%	18µM*	/
CC1(C)CC(=O)C=C(c2ccc(COC(=O)/C=C/c3ccccc3)cc2)C1=O	?	-17%	-2%	/	21µM*	18
C=CCn1c(SCN2C(=O)c3ccccc3C2=O)nc2ccc(Cl)cc2c1=O	18µM*	-1%	6%	-1%	18µM*	33
CCOC(=O)N1CCN(C(=O)C[C@@H]2C[C@@]3(C(=O)OCC)CCCC=C3N(Cc3ccc(Cl)cc3Cl)C2=O)CC1	21µM*	/	/	/	23µM*	-28
CCc1nc2ccc(C(=O)NCC3CCCCC3)cn2c1N(C)C(=O)c1cccc(OC)c1	?	-47%	-33%	/	?	0

Screens: PubChem BioAssay, National Center for Advancing Translational Sciences (NCATS)
